# Data reported in PubChem BioAssay (NCI).
# Several values for one entry are separate records, joined by “and”; a condition that tells them apart may be missing. Equal values may be shown once. Compounds without any hit were thinned out: in the full panel of roughly 83,000, 20% have a hit.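 Single-concentration screen, 48 h exposure, 96-well plates. Endpoint: percent growth. Below 10 = active.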 A number with no mark means an inactive call. Activity calls are given as the source filed them.
# Experiments:
# Experiment in all cases: NCI-60 one-dose screen, 48 h (100 = growth as untreated, 0 = no growth, -100 = all killed)
# Conditions in all cases: 10 µM
# SR leukemia = tested on: SR leukemia
# RPMI-8226 leukemia = tested on: RPMI-8226 leukemia
# OVCAR-8 ovarian = tested on: OVCAR-8 ovarian
# OVCAR-5 ovarian = tested on: OVCAR-5 ovarian
# OVCAR-4 ovarian = tested on: OVCAR-4 ovarian
# SK-OV-3 ovarian = tested on: SK-OV-3 ovarian
# IGROV1 ovarian = tested on: IGROV1 ovarian
# OVCAR-3 ovarian = tested on: OVCAR-3 ovarian
# HS 578T breast = tested on: HS 578T breast
# NCI/ADR-RES ovarian = tested on: NCI/ADR-RES ovarian
# T-47D breast = tested on: T-47D breast
# BT-549 breast = tested on: BT-549 breast
# MDA-MB-435 melanoma = tested on: MDA-MB-435 melanoma
# SW-620 colon = tested on: SW-620 colon
# MCF7 breast = tested on: MCF7 breast
# HCT-116 colon = tested on: HCT-116 colon
# HCC-2998 colon = tested on: HCC-2998 colon
# KM12 colon = tested on: KM12 colon
# MDA-MB-468 breast = tested on: MDA-MB-468 breast
SMILES,growth (SR leukemia),growth (RPMI-8226 leukemia),growth (OVCAR-8 ovarian),growth (OVCAR-5 ovarian),growth (OVCAR-4 ovarian),growth (SK-OV-3 ovarian),growth (IGROV1 ovarian),growth (OVCAR-3 ovarian),growth (HS 578T breast),growth (NCI/ADR-RES ovarian),growth (T-47D breast),growth (BT-549 breast),growth (MDA-MB-435 melanoma),growth (SW-620 colon),growth (MCF7 breast),growth (HCT-116 colon),growth (HCC-2998 colon),growth (KM12 colon),growth (MDA-MB-468 breast)
O=C(CSc1nnc(-c2ccc3nc(-c4ccc(Cl)cc4)[nH]c3c2)o1)Nc1ccc(Cl)cc1,3.21% (active),0.0065% (active),-17.6% (active),-10.2% (active),-46.7% (active),21.6%,-18.8% (active),-15.4% (active),-32.5% (active),11.8%,28%,-65.1% (active),-65.8% (active),-69.9% (active),-72.7% (active),-48.9% (active),18.5%,-12.8% (active),-48.4% (active)
CCOP(=O)(OCC)O[C@H]1CC[C@]2(C)[C@H]3CC[C@@H]4[C@@H]([C@](C)(O)CCC=C(C)C)CC[C@@]4(C)[C@]3(C)CC[C@H]2C1(C)C,-7.18% (active),2.3% (active),32.9%,44%,38.8%,37%,55%,11.1%,11.4%,36%,9.26% (active),-14.5% (active),29.9%,14.9%,-0.325% (active),9.92% (active),36%,21.1%,-23.3% (active)
C/C(=N\N=C\c1ccc(Cl)c([N+](=O)[O-])c1)c1ccc2c(c1)Nc1ccccc1S2,44.1%,33.3%,6.83% (active),72.8%,23.7%,94.8%,60.3%,27.5%,0.197% (active),11.7%,41.3%,58.4%,49.9%,6.06% (active),6.3% (active),19.4%,8.71% (active),29.4%,-29.3% (active)
C/C(=C\c1ccc(O)cc1O)c1ccc2ccc(O)cc2[o+]1,20.2%,65.7%,9.36% (active),192%,74.4%,103%,47.8%,28.7%,90.2%,22.1%,56%,45.5%,21.4%,44.8%,22.2%,26.9%,61.4%,22.5%,
N#Cc1c(NC(=O)c2ccc(C(F)(F)F)cc2)sc2c1CCC(O)=C2,8.2% (active),9.09% (active),28.9%,82.8%,41.6%,17.9%,38.3%,18.8%,12.3%,-33.5% (active),22.9%,58.7%,-33.8% (active),17.1%,9.26% (active),23.9%,47.3%,18.2%,-31.9% (active)
CN(C)CCNC(=O)OCCCCOc1cc(O)c2c(=O)cc(-c3ccccc3)oc2c1,-28.9% (active),-9.41% (active),3.84% (active),-4.32% (active),-16.2% (active),99.1%,-9.88% (active),-77.1% (active),40.7%,27.9%,-65.8% (active),-59.9% (active),-51% (active),-31.7% (active),-89.8% (active),-68.9% (active),-50.8% (active),-49.8% (active),-81.1% (active)
COc1ccc(-c2cc(C(=O)N=Nc3c(O)[nH]c4ccc(F)cc34)c3ccccc3n2)cc1,22.5%,72.2%,59.1%,88.5%,52%,101%,62.3%,59.1%,74%,61.9%,75.9%,86.3%,65.2%,41.1%,23.6%,39.7%,91.1%,81.3%,44.2%
COc1ccc(CN2[C@@H](C(=O)NCc3ccc(C(=O)NO)cc3)Cc3c([nH]c4ccccc34)[C@@H]2C)cc1,14.5%,20.1%,27.9%,4.29% (active),40.1%,-8.39% (active),12.4%,11.1%,-5.59% (active),68.8%,13.9%,43.6%,-36.4% (active),-31.3% (active),15.8%,9.97% (active),14.6%,20.4%,7.58% (active)
COc1ccc2c3nc4cc(C)c(C)cc4nc3n(CCN(C)C)c2c1,9.88% (active),9.26% (active),-56.4% (active),24.5%,-26.1% (active),-12.8% (active),-8.59% (active),-47.1% (active),49.1%,0.91% (active),-12.2% (active),39.4%,-76.1% (active),-51.6% (active),-16.6% (active),-61.1% (active),-56.1% (active),-18% (active),-10.9% (active)
N#Cc1ccc(-c2nn(-c3ccc(C(=O)O)cc3)cc2CNc2ccc(Oc3ccccc3)cc2)cc1,37.3%,22.4%,39.2%,81.1%,73.7%,111%,74.7%,45.1%,53.9%,17.1%,22.6%,-5.49% (active),63.6%,59.3%,59.8%,16.7%,11.5%,16.3%,103%
COc1ccc2cc([C@H](C)C(=O)NCc3ccccc3)ccc2c1,29.8%,25.1%,32.7%,53.8%,53.5%,40.6%,46.9%,19.9%,16.8%,-10% (active),41.5%,42.8%,-13.2% (active),29.3%,22.5%,37%,50.7%,39.1%,-20.3% (active)
Cc1noc2c(Cc3ccc([N+](=O)[O-])cc3)nn(CC(=O)N/N=C/c3ccc(Br)cc3)c(=O)c12,97.6%,91.2%,48.9%,96.9%,17.9%,86.2%,95.9%,50.1%,41.5%,88.5%,62%,94.3%,92.3%,97.4%,68.4%,64.4%,91.9%,84.2%,95.3%
O=C(CNc1nc(-c2ccccc2)cs1)Nc1ccc(Cl)cc1[N+](=O)[O-],7.61% (active),1.75% (active),10.8%,-52.2% (active),15.5%,-6.03% (active),8.13% (active),-31.9% (active),-18.3% (active),-30.7% (active),-32.6% (active),-46.6% (active),-5.51% (active),-60.6% (active),-59.3% (active),-22.8% (active),-93.4% (active),-0.339% (active),-34.9% (active)
C/C(=N\N=C\c1ccc(N(C)C)cc1)c1ccc2c(c1)Nc1ccccc1S2,50%,48.5%,38.5%,57.4%,17.4%,87.8%,68.9%,44.5%,18.7%,26.6%,44.6%,58.2%,51.1%,35.3%,35.8%,31.4%,54.4%,60.9%,8.43% (active)
COc1ccc2ncc(C#Cc3cncc(C(=O)Nc4ccc(CN5CCN(C)CC5)c(C(F)(F)F)c4)c3)n2n1,-26.3% (active),-26.3% (active),-49.2% (active),-94.5% (active),-75.2% (active),49.8%,-76.1% (active),-93.2% (active),-2.29% (active),-81.4% (active),61.8%,-75.7% (active),-89.6% (active),-72.4% (active),-71.7% (active),-43.6% (active),-95.8% (active),-95% (active),-91.1% (active)
CC(C)Sc1nc(NC2CC2)c(C#N)c(-c2ccccc2)n1,99.8%,94.2%,30.8%,92%,27.6%,88.8%,74%,86.5%,71.7%,57.6%,92.7%,91.2%,98.6%,100%,88.1%,46.7%,97%,94.7%,80.4% and 99.9%
